Our source for the inhibition values is PubChem BioAssay AID2315 (National Center for Advancing Translational Sciences (NCATS), 2010).

“And” between values parts separate entries of the source, which are not always exact repeats. Equal entries are not always repeated. Hit rate of the full screen: of about 290,000 compounds, about 27,000 (9.3%) were called active. The list comes from a sample in which actives are over-represented; it also holds similar structures and randomly drawn compounds. Unmarked numbers belong to inactive results. No stated cut-off is given here; in the data, active means inhibition mostly above about 28% (no sharp cut-off); inactive means mostly below about 43%.

As a reminder, the inhibition is the change of the read-out against control, counted positive when it falls.

The nature of this assay: A qHTS for Small Molecule Inhibitors of Shiga Toxin. Further: 0% is about no effect. The settings on record: Vero cells, Shiga toxin protein synthesis inhibition reporter; at 38.7 µM, stronger effect = higher value. (In qHTS, concentration-response curves come from the screen itself.)
With `Cc1cc(C(=O)NC2CC(C)(C)Cc3c2cnn3-c2ccccc2)n[nH]1` (stereo not given), the inhibition is -14.3%.

For the molecule `O=C(NNC(=S)Nc1ccc(Br)cc1Cl)c1ccco1`, the inhibition is 59.2% (active).

Turning to `O=C(Nc1cccc(-n2cnnn2)c1)c1cccnc1`, the inhibition is -4.33%.

As to `CCC1=C(OC(=O)N(CC)CC)N2C(=O)OC(=NCCc3c[nH]c4ccccc34)[C@]2(C)[C@H]2C1=CC[C@H]1C(=O)N(CC)C(=O)[C@H]12`, the inhibition was 2.44%.

Take `O=C(CCS(=O)(=O)c1ccc(Br)cc1)NCCc1ccc(Cl)cc1`: the inhibition is -14.4%.

For the molecule `CCC(=O)Nc1ccc2c(c1)nc(CCN1CCN(c3ccccn3)CC1)n2C`, the inhibition is -4.67%.

As to `Cc1cc(SCc2c(F)cccc2Cl)nc(=O)[nH]1`, the inhibition was 5.47%.

Consider `Cc1ccccc1CCNC(=O)C1CCC(=O)N(Cc2ccc(Cl)cc2)C1` (stereo not given), for which the inhibition is 13.3%.

Regarding `CN(C)c1nc(=Nc2cccc(Cl)c2)ss1`, the inhibition is 77% (active).

As to `COC(=O)c1cccc(C(=O)N2CCC(CCC(=O)NCc3ccc(F)cc3)CC2)c1`, the inhibition is -4.62%.

For the molecule `O=C(Oc1ccccc1C(=S)N1CCCCC1)c1cc([N+](=O)[O-])cc([N+](=O)[O-])c1`, the inhibition is 13%.

Consider `COc1ccc(Cc2nc(-c3ccccn3)no2)cc1OC`, for which the inhibition is 56.5% (active).

On to `COc1cccc2sc(Nc3nc(C)c(C(C)=O)s3)nc12`, for which the inhibition was 29.8%.

For `O=C(NCc1ccccn1)c1cc(-c2ccccc2Cl)on1`, the inhibition is 162% (active).

`Cc1cc2cc(CNC(=O)c3ccc(S(=O)(=O)N4CCOCC4)cc3)ccc2[nH]1`: the inhibition is -6.18%.

For `CCOc1ccc(-c2noc(CCC(=O)NC3CCCC3)n2)cc1OC`, the inhibition is -7.65%.

As to `CC(C)C[C@H](NC(=O)C1CCC(CNC(=O)[C@@H]2CCCN2C(=O)OC(C)(C)C)CC1)C(=O)O` (stereo not given in full), the inhibition is -6.01%.

In the case of `O=C(Cc1ccccc1)N/N=C/c1ccc(Cl)cc1Cl`, the inhibition was 6.24%.

In the case of `Cc1nc(COc2cc3oc(=O)cc(C)c3cc2Cl)cs1`, the inhibition was 2.94%.

Turning to `Cc1ccc(C(=O)NC(=S)NCc2cccnc2)cc1`, the inhibition was 56% (active).

For `O=C1NC(=O)C(c2ccc(Cl)cc2)N1` (stereo not given), the inhibition was -0.685%.

For the molecule `CC1CCCCN1CCCNc1ccc(C(CC(N)=O)NC(=O)c2ccccc2)cc1[N+](=O)[O-]` (stereo not given), the inhibition is -3.52%.

On to `COc1ccc(C)cc1N(CC(=O)N1CCCC1)S(=O)(=O)c1ccccc1`, for which the inhibition is 8.24%.

As for `CC(C)[C@H](NC(=O)N1CC(=O)Nc2ccccc21)C(=O)N[C@@H](Cc1c[nH]c2ccccc12)C(=O)O`, the inhibition was -8.09%.

As for `C=CCn1c(SCc2ccccc2)nc2c1c(=O)[nH]c(=O)n2C`, the inhibition was -10.2%.

With `Cc1cccc(OC(=O)c2sc3ncn(C)c(=O)c3c2C)c1`, the inhibition was 67.1% (active).

As to `O=C(NCc1cccs1)C1CCN(S(=O)(=O)c2ccc(Cl)cc2)CC1`, the inhibition was -3.28%.

Consider `O=C(c1ccc2nc(N3CCOCC3)sc2c1)N1CCN(c2ccc(Cl)cc2)CC1`, for which the inhibition was -6.87%.

Turning to `COc1ccc(CN2CCN(Cc3ccc(OC)c(OC)c3OC)CC2)cc1`, the inhibition was -4.07%.

`C#CCOc1ccccc1/C=C1/C(=O)ON=C1C`: the inhibition was 3.31%.

As to `O=C(Nc1ccc(Oc2ccccc2)cc1)c1ccco1`, the inhibition is 169% (active).

For `C/C(=N\Nc1ncc(Cl)cc1Cl)c1ccc(S(=O)(=O)NCc2ccco2)cc1`, the inhibition was 144% (active).

Regarding `COC(=O)c1ccc(Sc2ccc(F)cc2)c(N)c1`, the inhibition was 64.7% (active).

In the case of `COC(=O)C1=C(O)/C(=C/c2ccc(OCC(=O)Nc3ccccc3)cc2)N=C1C`, the inhibition was -18.9%.

Take `CCCc1cc(=O)oc2c(C)c(OC(C)C(=O)NCC(O)c3ccccc3)ccc12` (stereo not given): the inhibition was -4.11%.

Regarding `CCOC(=O)N1CCC(N2Cc3cccc(C(=O)Nc4c(C)cccc4CC)c3C2=O)CC1`, the inhibition is 3.74%.

For the molecule `CCc1ccccc1NC(=O)NCCN1CCCCC1`, the inhibition was -9.72%.

With `O=C(NCCS(=O)(=O)N1CCN(c2ccccc2F)CC1)c1ccc(Br)o1`, the inhibition was -0.576%.

With `O=C1CS(=O)CN1c1ccc(Oc2ccccc2)cc1` (stereo not given), the inhibition was -11.4%.

Consider `CCOC(=O)Nc1ccc(S(=O)(=O)N(C)C(C)C)cc1`, for which the inhibition is -22.3%.

On to `COCCNc1ccc(-c2n[nH]c(=O)c3ccccc23)cc1[N+](=O)[O-]`, for which the inhibition was -2.3%.

For the molecule `O=C(O)CCCc1ccccc1`, the inhibition is -13.8% and 15.3%.

On to `CCN(CC)CCN1C(=O)C(=O)/C(=C(/O)c2cnn(-c3ccccc3)c2C)C1c1cccs1` (stereo not given), for which the inhibition is 79.5% (active).

Regarding `COc1ccc(C2NC(=O)c3ccccc3N2)cc1` (stereo not given), the inhibition was 62.6% (active).

With `O=C(c1ccc(Oc2ccc(Cl)cc2)c([N+](=O)[O-])c1)N1CCCC1`, the inhibition was -5.51%.

With `Cc1nn(CC(=O)Nc2ccc(F)cc2)c(=O)c2ccccc12`, the inhibition is -1.35%.

With `CCOC(=O)c1ccc(NC(=O)Cc2cccs2)cc1`, the inhibition was 49.2% (active).

In the case of `O=C(N/N=C/c1ccco1)c1ccc(NC(=O)C2CC2)cc1`, the inhibition is -2.21%.

`Cc1ccc(C(=O)N2CCCCCC2)cc1Br`: the inhibition is 20.5%.

On to `CCOC(=O)Cc1csc(NC(NC(=O)OCC)(C(F)(F)F)C(F)(F)F)n1`, for which the inhibition is -12.7%.

Consider `N#CC1(NC(=O)COC(=O)CCN=C2NS(=O)(=O)c3ccccc32)CCCCC1`, for which the inhibition was 12.6%.

Turning to `Cc1ccc(Oc2cc(NC(=O)CCCn3nc(C)c([N+](=O)[O-])c3C)cc([N+](=O)[O-])c2)cc1`, the inhibition was 9.13%.

`Cc1ccc(C(C[N+](=O)[O-])c2c(C)cc3ccccn23)cc1` (stereo not given): the inhibition is 6.95%.

As for `COC(=O)C(CC(C)C)NS(=O)(=O)c1cc(Br)ccc1Br` (stereo not given), the inhibition is 40.7%.

For `Cn1c(=NC(=O)CSCC(=O)N2CCCCC2)sc2ccccc21`, the inhibition is 20.2%.

For `Cc1ccc2c(c1)N(C(=O)CCC(=O)N1CCc3ccccc3C1)CCO2`, the inhibition was 2.26%.

On to `O=C(O)Cc1sc(-c2ccccc2)nc1-c1cccs1`, for which the inhibition was 47.2%.

For the molecule `Cc1ccc2c(c1)N(S(=O)(=O)c1cc(-c3cc(C)no3)ccc1C)CCO2`, the inhibition was 18.2%.

In the case of `COc1ccc2cc(S(=O)(=O)Nc3ccccn3)ccc2c1`, the inhibition is -1.18%.

Regarding `Cc1[nH]n(-c2ccc([N+](=O)[O-])cc2)c(=O)c1C=NCCN1CCN(C(=O)c2ccccc2F)CC1`, the inhibition was -12.7%.

`C=CCNC(=O)c1ccccc1SCc1c(C)noc1C`: the inhibition is -38.8%.

For the molecule `CCOC(=O)C1CCN(C(=O)CN2C(=O)c3cccnc3Oc3ccc(C)cc32)CC1`, the inhibition is -9.03%.

As for `O=C(CSC1=Nc2ccccc2C2=NC(CC(=O)NCc3ccco3)C(=O)N12)NCc1ccco1` (stereo not given), the inhibition is -3.74%.

As to `Cc1ccc(OCC(=O)NCCCNC(=O)c2cccnc2)cc1C`, the inhibition was -10.2%.

For the molecule `CCOCCCNC(=O)c1ccc(CS(=O)(=O)c2cccc(C(F)(F)F)c2)o1`, the inhibition was 21.3%.

As to `CCc1c(C)nc2cc(C)[nH]n2c1=O`, the inhibition is 0.52%.

On to `CCn1c(=S)sc2c(=O)n(CC(=O)Nc3ccc(OC)cc3)c(C)nc21`, for which the inhibition was -8.22%.

Consider `Cc1ccc2c(c1)c1ncn(CCC3=CCCCC3)c(=O)c1n2C`, for which the inhibition is 1.3%.

`N#CC1=C(N)Oc2c(sc3ccccc23)C1c1ccco1` (stereo not given): the inhibition was 139% (active).

As to `CC(Sc1nnnn1C1CCCCC1)C(=O)O` (stereo not given), the inhibition is 3.3%.

In the case of `CC(C)CNS(=O)(=O)c1ccc(CCC(=O)NCc2ccc(Cl)cc2)cc1`, the inhibition was -10.9%.

As for `COc1ccc(NC(=O)CSc2nc(C)cs2)cc1`, the inhibition is 66.4% (active).

Regarding `COC(=O)c1cc(S(=O)(=O)Nc2ccc(C)c(F)c2)c[nH]1`, the inhibition was 9.13%.

For the molecule `CC1CN(C(=S)Nc2ccccc2F)CC(C)O1` (stereo not given), the inhibition was -12%.

For the molecule `COc1ccc(Br)cc1C1C2C=CCC(C)C2C(=O)N1Cc1ccccc1` (stereo not given), the inhibition was 2.19%.

With `COc1ccc(CNc2nc3c(c(=O)[nH]c(=O)n3C)n2Cc2ccccc2)cc1`, the inhibition was -4.35%.

`O=C1OC(/C=C/c2ccccc2)=NC/1=C/c1ccco1`: the inhibition is -7.2%.

For `COc1ccccc1CC(=O)Nc1ccc(S(=O)(=O)N2CCCC2)cc1`, the inhibition was -2.78%.

For `CN1OC(COC(=O)c2ccc(Cl)cc2)CC1c1ccccc1` (stereo not given), the inhibition is 50.7% (active).

As for `O=C(NCCCN1CCOCC1)c1cc(-c2ccccc2F)no1`, the inhibition was 54.8% (active).

For `CC(C)CC(=O)N1CCN(Cc2ccccc2Br)CC1`, the inhibition is 15.6%.

On to `COc1ccccc1OCCOc1ccc(/C=N/n2cnnc2)cc1`, for which the inhibition is -21.9%.

On to `CCC(=O)N1CCN(c2ccccc2NC(=O)COc2cccc(C)c2C)CC1`, for which the inhibition is -4.98%.

As to `Cc1ccc(C(=O)OCc2nc(N)nc(Nc3ccccc3C)n2)cc1`, the inhibition is -11.7%.

On to `CCCn1nnnc1NCc1ccc(OC)cc1`, for which the inhibition was -12.1%.

`O=C(c1cnn(-c2ccc(Cl)cc2)c1)c1ccccc1O`: the inhibition is 59.4% (active).

Consider `CCC1C(=O)NCCN1C(=O)c1ccc2nc(Cc3ccc(OC)cc3)oc2c1` (stereo not given), for which the inhibition is 3.17%.

For `CC(C)C(=O)NCC(c1cccs1)S(=O)(=O)c1ccc(F)cc1` (stereo not given), the inhibition is 2.44%.

Turning to `COc1ccc2nc(/N=C(\N)NC(=O)Nc3ccccc3)nc(C)c2c1`, the inhibition was 69.1%.

Turning to `Cc1cc(NC(=O)COC(=O)c2ccc(F)c(S(=O)(=O)N3CCOCC3)c2)no1`, the inhibition was -2.48%.

For the molecule `CC(NC(=O)Cn1cc(C(F)(F)F)cc(Cl)c1=O)c1ccccc1` (stereo not given), the inhibition was -1.42%.

`CCOc1ccc(C(=O)Nc2ccc(CN3CCOCC3)cc2)cc1Cl`: the inhibition is 9.47%.

Regarding `O=C(N/N=C/c1cc([N+](=O)[O-])ccc1O)/C(=C\c1cccs1)NC(=O)c1ccccc1`, the inhibition is -4.29%.

With `Cc1cc(C)nc(SCC(=O)c2ccc(Cl)cc2)n1`, the inhibition was -6.93%.

With `O=C1NC(c2cccc(Cl)c2)Nc2ccccc21` (stereo not given), the inhibition is 18.4%.

Turning to `Cc1ccc(C(=O)Oc2ccc(C(=S)N3CCOCC3)cc2)cc1`, the inhibition was 3.46%.

`Cc1ccc2nc(/C(C#N)=C\c3ccc(OC(=O)c4cccs4)cc3)[nH]c2c1`: the inhibition was 52.8% (active).

With `CN(c1ccccc1)S(=O)(=O)c1cccc(NC(=O)Cc2c(F)cccc2Cl)c1`, the inhibition is -0.293%.

Consider `COc1ccccc1CNC(=O)[C@@H]1CCCN1C(=O)[C@@H]1Cc2ccccc2CN1C(=O)OC(C)(C)C`, for which the inhibition is -9.37%.

Turning to `Cc1ccc(-c2nc3ccccc3[nH]2)cc1N`, the inhibition is 106% (active).

For `COC(=O)c1ccc(Nc2ncnc3sccc23)cc1`, the inhibition was 42% (active).

For `CCOc1ccc(N(C(=O)c2snc(C(N)=O)c2N)C(C(=O)NCC2CCCO2)c2c[nH]c3ccccc23)cc1` (stereo not given), the inhibition was -13.1%.

For `CC1=C(C(N)=O)C(c2ccc(F)cc2)n2nc(CCCO)nc2N1` (stereo not given), the inhibition was -5.77%.

Turning to `COc1ccccc1N=Nc1c(O)[nH]c(=S)[nH]c1=O`, the inhibition was 29.2% (active).

Take `CC(C)(C)n1nnnc1C(c1ccccc1F)N1CCN(C(=O)c2ccco2)CC1` (stereo not given): the inhibition was 2.73%.
